Screening data as filed in PubChem.
Lmaj promast = Leishmania major promastigote growth inhibition, primary screen. inhibition, % at 10 µM. Leishmania major promastigotes, resazurin fluorescence viability. AID 1063, 2008. actives 9% (n = 200,000); in the data active means inhibition above about 50%;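 further: promastigotes grown with compound for 44 hours at 28 °C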
CHOP inh = inhibitors of CHOP promoter induction, primary screen, cell-based, unfolded protein response, luciferase reporter. CHO-K1 CHOP-promoter luciferase, tunicamycin-induced, 15-18 h. inhibition, % at 10 µM. actives 3.8% (n = 220,000);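 active means compounds that reduced the stress-induced luciferase reporter signal by more than about 70% of percent inhibition, limit read from the data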
WT yeast gro inh = growth inhibition of WT strain, primary screen, mitochondrial fusion inhibitor project, WT and mutant strains, chemical genetic; inhibition, % at 10 µM; AID 1362, 2008; mitochondrial fusion phenotypic screen; actives 2.1% (n = 190,000); in the data active means inhibition above about 58%; tested in S. cerevisiae
RAM inhibit = inhibitors of the yeast RAM network, primary screen, dse1pr::URA3 reporter, 5-FOA selection; S. cerevisiae dse1pr::URA3 reporter, 5-FOA growth OD615, 2 d; analog-sensitive cbk1-as2 kinase mutant strain; inhibition, % at 50 µM; actives 1.8% (n = 190,000); AID 868, 2007;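 active means inhibition above a set limit, 3 SD over mean compound inhibition, cut at about 8.4% in these data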;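 further: inhibition rescues growth on 5-FOA so higher OD means more RAM inhibition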
Hits are given with their value. Sampled rows, rich in hits. Any-hit rate of the full collection: about 13%.

`CCn1c(=O)cc(SCC(=O)N2CCN(C3CCCCC3)CC2)c2ccccc21` gave Lmaj promast 51, CHOP inh inactive, WT yeast gro inh inactive and RAM inhibit inactive.
CC(Sc1nc2cc(Cl)ccc2s1)C(=O)Nc1cccc(S(=O)(=O)N2CCOCC2)c1 (configuration not stated) was read as Lmaj promast 62, CHOP inh inactive, WT yeast gro inh inactive and RAM inhibit inactive.
For COc1cc(/C=N/N=C(/N)c2nonc2N)cc(Br)c1OCc1cccc(C)c1 the results were Lmaj promast inactive, CHOP inh 71, WT yeast gro inh inactive and RAM inhibit inactive.
`CCOC(=O)c1ccc(Oc2cc(C)nc(Cl)n2)cc1` gave CHOP inh inactive.
Screening O=C(CNC(=O)c1cccc(F)c1)N/N=C/c1cc(Br)ccc1OC(=O)/C=C/c1ccco1 returned Lmaj promast 84, CHOP inh inactive, WT yeast gro inh inactive and RAM inhibit inactive.
For CCCCn1nc2cc(C(=O)NCCCCc3ccccc3)ccc2c1OCC the results were Lmaj promast 72.6, CHOP inh inactive, WT yeast gro inh inactive and RAM inhibit inactive.
`CC(C)(C)C(=O)N1CCN(c2ccc([N+](=O)[O-])c(-n3nc(-c4ccccc4)c4ccccc4c3=O)c2)CC1` gave Lmaj promast 57, CHOP inh inactive, WT yeast gro inh inactive and RAM inhibit inactive.
For CCc1ccccc1NC(=O)/C(C#N)=C\c1ccc(Sc2ccccc2)o1 the results were Lmaj promast inactive, CHOP inh inactive, WT yeast gro inh inactive and RAM inhibit inactive.
Screening CN(c1ccccc1)S(=O)(=O)c1cccc(NC(=O)CSc2nncs2)c1 returned Lmaj promast 72, CHOP inh inactive, WT yeast gro inh inactive and RAM inhibit inactive.
Screening O=C(CSc1nc2c(cnn2-c2ccc(F)cc2)c(=O)[nH]1)N1N=C(c2cccs2)CC1c1ccc(F)cc1 (configuration not stated) returned Lmaj promast 51, CHOP inh inactive, WT yeast gro inh inactive and RAM inhibit inactive.
O=C1NCC(O)=C1C=Nc1ccccc1O was read as CHOP inh inactive.
`CCN1CCN(Cc2ccc(NC(=O)c3cc(NC(=O)c4nccnc4N)cc(OC)c3)cc2C(F)(F)F)CC1` gave CHOP inh inactive.
Screening NCCCCN returned CHOP inh inactive.
Screening Cc1ccc(OC(=O)CCC(=O)NC(C)c2ccccc2)cc1 (configuration not stated) returned Lmaj promast inactive, CHOP inh inactive, WT yeast gro inh inactive and RAM inhibit inactive.
`COc1cc(/C=C2\SC(=O)N(Cc3ccc(F)cc3)C2=O)cc([N+](=O)[O-])c1O` gave Lmaj promast inactive, CHOP inh inactive, WT yeast gro inh 61.7 and RAM inhibit inactive.
`O=S(=O)(c1ccc(-c2ccon2)s1)N1CCN(c2ccncc2)CC1` gave CHOP inh inactive.
S=C(Nc1ccccc1)c1nc2ccccc2s1 was read as Lmaj promast inactive, CHOP inh inactive, WT yeast gro inh inactive and RAM inhibit inactive.
COc1cc2[nH]c(=O)n(C3CCCCC3)c(=O)c2cc1OC was read as Lmaj promast 50, CHOP inh inactive, WT yeast gro inh inactive and RAM inhibit inactive.
`CN(CCC(=O)Nc1ccc2c(c1)OCO2)Cc1ccccc1` gave Lmaj promast inactive, CHOP inh inactive, WT yeast gro inh inactive and RAM inhibit inactive.
`O=C(NC1CCCC1)C(c1cccs1)N(C(=O)c1ccno1)c1ccccc1` (configuration not stated) gave Lmaj promast inactive, CHOP inh inactive, WT yeast gro inh inactive and RAM inhibit inactive.
CCOC(=O)C(=O)c1cn(C2OCC(OC(C)=O)C(OC(C)=O)C2OC(C)=O)c2ccccc12 (configuration not stated) was read as Lmaj promast inactive, CHOP inh inactive, WT yeast gro inh inactive and RAM inhibit inactive.
`COc1ccc(F)c(CN2CCC(N3CCC(C(=O)N4CCOCC4)CC3)CC2)c1` gave Lmaj promast inactive, CHOP inh inactive, WT yeast gro inh inactive and RAM inhibit inactive.
`CCCC(=O)Nc1ccc(Nc2ccccc2)cc1` gave Lmaj promast 64, CHOP inh inactive, WT yeast gro inh inactive and RAM inhibit inactive.
O=C(Cn1c(-c2cscn2)nc2ccccc21)Nc1ccc2ccccc2c1 was read as Lmaj promast inactive, CHOP inh inactive, WT yeast gro inh inactive and RAM inhibit 11.
`Cc1ccc2c(c1)oc(=O)n2CC(=O)c1ccccc1` gave CHOP inh inactive.
Screening COc1cc(C(=O)O/N=C(\N)c2ccc([N+](=O)[O-])cc2)cc(OC)c1OC returned Lmaj promast 56, CHOP inh inactive, WT yeast gro inh inactive and RAM inhibit inactive.
Screening Cc1ccc(-n2nnnc2SCCNS(=O)(=O)c2ccccc2)cc1C returned Lmaj promast inactive, CHOP inh inactive, WT yeast gro inh inactive and RAM inhibit 9.9.
`CC(C)(C)NCCOCCOc1ccccc1-c1ccccc1` gave Lmaj promast inactive, CHOP inh inactive, WT yeast gro inh inactive and RAM inhibit inactive.
Cc1ccc(S(=O)(=O)N2CCC(C(=O)NCc3ccccc3Cl)CC2)cc1 was read as Lmaj promast 73, CHOP inh inactive, WT yeast gro inh inactive and RAM inhibit inactive.
For COc1ccc(S(=O)(=O)N2CCCCCC2)cc1N(C)S(=O)(=O)c1ccc(C)cc1 the results were Lmaj promast 51, CHOP inh inactive, WT yeast gro inh inactive and RAM inhibit inactive.
Cc1cccc2sc(N(CCCN(C)C)C(=O)c3cc4ccccc4oc3=O)nc12 was read as Lmaj promast inactive, CHOP inh inactive, WT yeast gro inh inactive and RAM inhibit inactive.
Cc1ccc(-n2nnnc2SCC(=O)N2CCc3ccccc3C2)cc1 was read as Lmaj promast inactive, CHOP inh inactive, WT yeast gro inh inactive and RAM inhibit inactive.
Screening CSc1ccccc1NC(=O)c1ccc(CN2CCOCC2)cc1 returned Lmaj promast inactive, CHOP inh inactive, WT yeast gro inh inactive and RAM inhibit inactive.
CCc1cccc2c(C(=O)CSc3nncn3-c3ccccc3OC)c[nH]c12 was read as Lmaj promast inactive, CHOP inh inactive, WT yeast gro inh inactive and RAM inhibit inactive.
`Cc1noc(C)c1COC(=O)c1cc(C)n(-c2ccccc2)c1C` gave Lmaj promast 78.7, CHOP inh inactive, WT yeast gro inh inactive and RAM inhibit inactive.
`O=S(=O)(CCN1CCCCC1)Oc1ccc(Cl)cc1Cl` gave CHOP inh inactive.
Screening Cc1cc[n+](CC(=O)c2ccc(NC(=O)c3ccccc3)cc2)c2ccccc12 returned Lmaj promast inactive, CHOP inh inactive, WT yeast gro inh 61 and RAM inhibit inactive.
